Source: PubChem BioAssay
Rows were chosen to be rich in hits. Some 21% of all compounds tested hit in one or more screens of this group.
VP16 counter: Gal4-VP16 reporter inhibition counter-screen. Drosophila S2 Gal4-VP16 UAS-luciferase, luminescence, 20 h. Potency, µM (highest dose often 53.6 µM), for inactives: top-dose activity, negative = inhibition, hits mostly inhibitors. 310,000 compounds, 3.5% hits. AID 2546;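 further: Gal4-VP16 expression switched on by copper sulfate through the metallothionein promoter; potency means the concentration at half of the fitted maximal effect; nearly all actives have a fitted effect of over 50% in size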
DT40 TDP1 no CPT: qHTS for Inhibitors of human tyrosyl-DNA phosphodiesterase 1 (TDP1): qHTS in cells in absence of CPT | DT40 Tdp1-/- hTDP1 cells, no CPT, ATP luminescence, 48 h | 420,000 compounds, 15% hits | AID 686978, 2013 | Potency, µM (top dose mostly 46.2 µM), without a hit: at the top dose activity change, negative = growth inhibition, actives largely listed as inhibitors; further: potency means the concentration at half of the fitted maximal effect; nearly all actives have a fitted effect of over 55% in size
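Readout: luminescence from CellTiter-Glo after 30 min in the dark at RT. Cells: DT40 Tdp1-/- with stable hTDP1, 400/well. Exposure: compounds alone, ≥48 hr, 37 °C.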
RORg inh: inhibitors of mouse ROR gamma transcriptional activity. P51450. Drosophila S2 Gal4-RORgamma UAS-luciferase reporter, 20 h. Potency, µM (top dose mostly 53.6 µM), inactives show top-dose activity change, negative = inhibition, hits mostly inhibitors. 310,000 compounds, 5.4% hits. AID 2551; further: potency means the concentration at half of the fitted maximal effect; nearly all actives have a fitted effect of over 60% in size
Target sequence (P51450 whole entry, looked up, the tested form may be a part): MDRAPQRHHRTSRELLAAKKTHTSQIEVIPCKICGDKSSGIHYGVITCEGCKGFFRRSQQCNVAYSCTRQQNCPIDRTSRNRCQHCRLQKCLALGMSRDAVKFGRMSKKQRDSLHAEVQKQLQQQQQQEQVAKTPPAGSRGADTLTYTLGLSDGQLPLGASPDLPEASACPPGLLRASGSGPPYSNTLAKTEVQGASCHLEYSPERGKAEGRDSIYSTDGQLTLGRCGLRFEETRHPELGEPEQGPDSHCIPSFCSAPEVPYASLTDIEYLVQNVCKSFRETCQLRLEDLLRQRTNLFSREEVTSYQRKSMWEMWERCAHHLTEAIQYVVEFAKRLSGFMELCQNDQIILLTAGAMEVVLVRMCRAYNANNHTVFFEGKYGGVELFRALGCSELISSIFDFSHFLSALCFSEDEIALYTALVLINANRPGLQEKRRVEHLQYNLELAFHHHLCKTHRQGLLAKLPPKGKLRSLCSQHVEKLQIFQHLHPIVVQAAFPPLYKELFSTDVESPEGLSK
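Drosophila Schneider cells stably carrying a metallothionein-driven Gal4 DBD–ROR gamma fusion and a UAS-Photinus luciferase reporter were exposed to compound for 1 hr, then induced with copper sulfate (700 uM final) for 20 hr at ambient temperature before luminescence reading.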
IL-1B inflam inh: blocks inflammasome-driven IL-1 beta release; 360,000 compounds, 4.7% hits; activity change, % at 57.5 µM; THP-1 LPS/ATP IL-1B secretion, AlphaLISA, 16 h; active compounds read low; in the data active means activity change below about -50%; inconclusive means mostly about -30% to -49%
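THP-1 cells pretreated 1 hr with compounds (up to 57.5 uM final), then stimulated with LPS (250 ng/mL final) plus ATP (1.25 mM final); secreted IL-1B measured by AlphaLISA after 16 hr, decreased signal indicating inhibition.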
ELG1 repair inh: blocks ELG1-dependent DNA repair in HEK293T cells; HEK293T ELG1-luciferase reporter, luminescence, 16 h; DNA damage induced by 5-fluorouridine; Potency, µM (highest dose often 46.1 µM), without a hit: at the highest dose activity change, negative = inhibition, most hits filed as inhibitors; 330,000 compounds, 2.3% hits; further: potency means the concentration at half of the fitted maximal effect; nearly all actives have a fitted effect of over 55% in size
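5-Fluorouridine DNA damage + compound/DMSO, 2,000 cells/well, 16 h, 37 °C/5% CO2. ONE-Glo, 30 min RT, luminescence. Readout = decrease in reporter signal.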
TDP1 cell CPT: DT40-hTDP1 cell growth loss with CPT | Potency, µM (titrated, usually from 46.2 µM), inactives show at the highest dose activity change, negative = growth inhibition, usual class: inhibitors | 420,000 compounds, 12% hits | chicken DT40 Tdp1-/-;hTDP1 cells + 20 nM CPT, ATP luminescence, 48 h; further: potency means the concentration at half of the fitted maximal effect; nearly all actives have a fitted effect of over 55% in size
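Chicken DT40 Tdp1-/- cells complemented with human TDP1, 400 cells/well, exposed to compounds plus 20 nM camptothecin for at least 48 h at 37 C; viability read as ATP content by CellTiter-Glo luminescence.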
Starred values were filed as active, the others as inactive; ? = inconclusive; . = no result given; [ ] = dose if it differs, or a comment. Unless noted, the call rests on the fitted dose curve; in most records, active means well fitted curve in the direction sought with a large enough effect; inconclusive means small, poorly fitted or top-dose-only effect, or another doubt; inactive means no such curve, though single readings can be large; an effect the other way counts as inactive or inconclusive. On the % scale 0 is the no-effect control and ±100 the full control effect.

SMILES	VP16 counter	DT40 TDP1 no CPT	RORg inh	IL-1B inflam inh	ELG1 repair inh	TDP1 cell CPT
CC(C)CCNC(=O)COC(=O)/C=C/c1ccc2ccccc2n1	-6%[10 µM]	?	24%	-59*	0%	?
Cc1csc(NC(=O)C2COc3ccccc3O2)n1 (stereo not given)	11µM*	-20%	14µM*	16	?	?
O=C(/C=C/c1cccc([N+](=O)[O-])c1)c1cccs1	?	2.3µM*	?	-88*	?	3.7µM*
Cc1cc(Br)cn2c(Cc3ccccc3)c(-c3cccc(Cl)c3)nc12	.	23µM*	.	37	.	13µM*
O=C1Nc2ccc(Br)cc2/C1=C/C(=O)c1ccc2c(c1)OCO2	?	3.3µM*	11µM*	?	0%	5.8µM*
Cc1ccccc1CC1(CO)CCCN(C(=O)Cc2c(F)ccc(F)c2F)C1 (stereo not given)	-24%	?	?	-8	-16%	16µM*
CCN1CCN(c2cc3c(cc2F)c(=O)c(S(=O)(=O)c2ccccc2)cn3C)CC1	-6%	4%	-28%	56	6%	-4%
O=C(c1ccc(CS(=O)Cc2ccc(Cl)cc2)o1)N1CCN(c2ccccc2F)CC1 (stereo not given)	17%	?	1%	?	?	?
CNC(=O)c1c(NC(=O)c2ccc(S(=O)(=O)N3CCCC3)cc2)sc2c1CCN(C(C)C)C2	-12%	.	-34%	.	?	.
Cc1cc2nc(-c3ccc(F)cc3)c(CC(C)(C)C)n2c(C)c1Br	.	21µM*	.	42	.	26µM*
COc1ccc(-c2ncccc2O)cc1	17%	-9%	?	-3	?	0%
O=C(c1c[nH]c2ccccc12)N1CCN(Cc2ccccc2)CC1	-6%	-12%	43%	-21	-6%	-26%
Cc1ccccc1Cn1c(=O)n(Cc2ccco2)c(=O)c2ccccc21	18%	?	-4%	0	-18%	15µM*
CCNc1nc(NCc2ccccc2)nc(SCC(N)=O)n1	21%[10 µM]	?	-4%	10	-1%	1%
Fc1ccc(Cc2cn3cc(-c4ccc(Cl)cc4)nc3s2)cc1	.	-10%	.	.	.	-16%
Cc1ccc(N2CCN(C(=O)c3cn(C)c4ccc(S(=O)(=O)N(C)C)cc4c3=O)CC2C)cc1 (stereo not given)	.	-37%	.	.	.	1%
Cc1n(C)c2cc(Cl)ccc2[n+]1Cc1ccccc1	-7%	23µM*	-2%	-1	-23%	?
CCOC(=O)C1=C(CSc2nc(-c3ccccc3)ccc2C#N)OC(N)=C(C#N)C1c1ccccc1 (stereo not given)	22%	2.9µM*	0%	0	?	3.7µM*
COc1cc(O)c(C(CC(=O)N2CCN(c3ccccc3)CC2)c2cc(OC)c(OC)c(OC)c2)c(OC)c1 (stereo not given)	2%	?	?	-6	12%	?
Cc1ccc(Cn2nc(C)c(NC(=O)c3cc(C)no3)c2C)cc1	5%	-1%	2%	1	-4%	9%
Cc1ccc2c(c1)N(C)/C(=C/c1cccc[n+]1CCO)S2	-17%	1.2µM*	23%	?	?	1.6µM*
CCCCCC(=O)N1C[C@@H](n2cc(-c3ccc(F)cc3)nn2)[C@H](O)C[C@@H]1c1ccccc1	.	?	.	-15	.	?
Cc1ccn2c(Nc3ccc4c(c3)OCO4)c(-c3ccco3)nc2c1	.	?	.	.	.	23µM*
COc1cccc(CNC(=O)c2c(C)oc3nc(C)nc(N4CCOCC4)c23)c1	.	-5%	.	.	.	-9%
CCc1cc2c(=O)c(-c3ccc4c(c3)OCCO4)coc2cc1OC(=O)c1ccco1	?	21µM*	3%	-15	?	?
SMILES	VP16 counter	DT40 TDP1 no CPT	RORg inh	IL-1B inflam inh	ELG1 repair inh	TDP1 cell CPT
CCC1(CC)C(=O)NC(=O)NC1=S	.	-11%	.	3	.	-1%
CCn1c(SCc2ccc(F)cc2Cl)nc(=O)c2c(C(=O)OC)cc(C3CC3)nc21	.	18µM*	.	.	.	16µM*
COc1ccc(C2=NN(C3=NN=C(N)Cc4ncnn43)C(O)(C(F)(F)F)C2)cc1 (stereo not given)	11µM*	9%	8.9µM*	-12	4%	15%
Cc1ccc(NC(=O)Cn2ccc(=O)[nH]c2=O)cc1	8%	3%	27%	21	?	4%
O=C(N/N=C/c1cn(-c2ccccc2)nc1-c1cc2ccccc2o1)c1c[nH]c2ccccc12	-1%	4.6µM*	?	-60*	?	?
COc1cc2ncnc(NCc3cc(F)ccc3F)c2cc1OC	-4%	?	-1%	-14	6%	-11%
CCCn1c(SCC(=O)Nc2ccc(F)c(Cl)c2)nc(O)cc1=O	.	-2%	.	13	-6%	4%
O=C(Nc1ccc2c(c1)OCCO2)C1c2ccccc2OCC(=O)N1C1CC1 (stereo not given)	.	-17%	.	33	.	10%
CCn1c(CNC(=O)c2ccccc2F)cc2cc(C)ccc21	9%	-18%	-4%	2	?	0%
CNC(=S)N1N=C(c2ccc(C)cc2)CC1c1ccc(OC)c(OC)c1 (stereo not given)	-5%	15µM*	-28%	-16	2%	?
CC(C)C[C@H]1CNC(=S)N1CC1CCN(CCCC2CCCCC2)CC1	.	?	.	-54*	.	18µM*
C[C@H]1CN([C@@H](C)CO)C(=O)CCCn2nncc2CO[C@@H]1CN(C)Cc1ccncc1	.	-3%	.	-24	.	-25%
COc1ccc(C(=O)NN2CCCCC2)cc1OC	-7%	-10%	3%	-16	3%	-2%
O=C1CCc2ccccc2N1Cc1ccccc1	-10%	-7%	0%	24	-10%	18%
COC(=O)Cc1ccc(NC(=S)N2CCC(Cc3ccccc3)CC2)cc1	?	?	14µM*	14	1%	-29%
Cc1cccc(NC(=O)c2nc[nH]c2C(=O)NCCN(CCNC(=O)c2[nH]cnc2C(=O)Nc2cccc(C)c2)CCNC(=O)c2[nH]cnc2C(=O)Nc2cccc(C)c2)c1	.	5.8µM*	.	-23	-19%	6.5µM*
COCCCNC(=S)NCCNc1nc2c(C)c(C)ccc2cc1C#N	?	?	18µM*	-16	?	-19%
CC1(C(=O)NCCC#N)CCN1C(=O)C1(c2ccccc2)CCCC1 (stereo not given)	.	-8%	.	21	.	4%
CC1(C(=O)NS(=O)(=O)c2cccc(C#N)c2)CCN1C(=O)C/C=C/c1ccccc1 (stereo not given)	.	-5%	.	-3	.	-2%
Cc1ccc(-c2cnc(C(O)c3cc(F)cc(Cl)c3)[nH]2)cc1 (stereo not given)	.	?	.	34	.	?
